Test results as given in PubChem BioAssay (NCI).
The panel holds about 79,000 compounds, 15% with a hit somewhere; the sample as a whole holds those more often. A number with no mark means an inactive call. Activity calls are given as the source filed them. No stated cut-off is given here; in the data, active means growth inhibition above about 70%; inactive means the rest.

Experiments:
[1] = NCI Yeast Anticancer Drug Screen. Data for the rad50 strain (AID 155);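 further: 0% = growth of vehicle-only cultures of the same strain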; conditions: S. cerevisiae rad50 strain growth inhibition, hits give high values
Outline: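 Cells are treated with compound, grown, and their growth is then scored against vehicle-only cultures of the same repair-deficient yeast strain.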

[2] = NCI Yeast Anticancer Drug Screen. Data for the mec2-1 strain (AID 157); conditions: S. cerevisiae mec2-1 strain, hits give high values
Outline: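 Compounds were applied to mec2-1 yeast cells. Their growth was then compared with that of vehicle-treated cultures to give growth inhibition.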

[3] = NCI Yeast Anticancer Drug Screen. Data for the sgs1 mgt1 strain (AID 161);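 further: 0% = growth of cultures given vehicle only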; conditions: S. cerevisiae sgs1 mgt1 strain, hits give high values
Outline: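 Compounds are added to genetically altered yeast, and growth is compared with cultures given vehicle alone to give percent inhibition.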

[4] = NCI Yeast Anticancer Drug Screen. Data for the cln2 rad14 strain (AID 165);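 further: 0% = growth equal to vehicle treated cultures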; conditions: S. cerevisiae cln2 rad14 strain, hits give high values
Outline: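 Strain: cln2 rad14 yeast, altered in cell cycle control and DNA damage repair. Read-out: growth inhibition vs vehicle.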

[5] = NCI Yeast Anticancer Drug Screen. Data for the bub3 strain (AID 167); conditions: S. cerevisiae bub3 mutant strain, hits give high values
Outline: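 Part of a panel of yeast mutants defective in DNA damage repair or cell cycle regulation. Each strain is grown with compound, and inhibition is calculated relative to solvent-treated cultures.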

[6] = NCI Yeast Anticancer Drug Screen. Data for the mlh1 rad18 strain (AID 175); conditions: S. cerevisiae mlh1 rad18 strain growth inhibition, hits give high values
Outline: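 A repair-deficient yeast strain is exposed to test compound, and growth is scored relative to vehicle-treated controls.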

[7] = at 5.0 µM (retest, dose inferred, filed as 0.5)
[8] = at 50.0 µM (retest, dose inferred, filed as 5.0)

SMILES | growth inhibition [1, 7] | growth inhibition [1, 8] | growth inhibition ([1]; at 50.0 µM) | growth inhibition [2, 7] | growth inhibition [2, 8] | growth inhibition ([2]; at 50.0 µM) | growth inhibition [3, 7] | growth inhibition [3, 8] | growth inhibition ([3]; at 50.0 µM) | growth inhibition [4, 7] | growth inhibition [4, 8] | growth inhibition ([4]; at 50.0 µM) | growth inhibition [5, 7] | growth inhibition [5, 8] | growth inhibition ([5]; at 50.0 µM) | growth inhibition [6, 7] | growth inhibition [6, 8] | growth inhibition ([6]; at 50.0 µM)
CCCCCCOC(=O)C(N)Cc1ccc(OC)cc1 (configuration not stated) | 5% | 21% | 39.2% | 7% | 29% | 40.5% | 6% | 42% | 56.2% | 2% | 17% | 32.4% | 5% | 80% (active) | 52% | -1% | 43% | 48.1%
COc1ccc([N+](=O)[O-])cc1NC(=O)Nc1ccc(C(=O)OCC(C)C)cc1 | 11% | 36% | 48.8% | 3% | 53% | 70.2% (active) | 3% | 48% | 68.2% | -10% | 56% | 57% | -5% | 47% | 45.3% | 13% | 3% | 74.9% (active)
Cc1cc(N=[N+]=[N-])c2cc(C3CCCCC3)ccc2n1 | 12% | 99% (active) | 96.5% (active) | 8% | 98% (active) | 78.8% (active) | 7% | 99% (active) | 97.8% (active) | 8% | 69% | 90.3% (active) | 0% | 96% (active) | 90.9% (active) | -2% | 99% (active) | 96.8% (active)
O=C(Oc1c([N+](=O)[O-])cc(-c2ccc([N+](=O)[O-])cc2)cc1[N+](=O)[O-])c1ccccc1 | 32% | 56% | 74.7% (active) | 86% (active) | 89% (active) | 78.1% (active) | 80% (active) | 87% (active) | 82.5% (active) | 34% | 76% (active) | 79.3% (active) | 49% | 74% (active) | 74.3% (active) | 82% (active) | 83% (active) | 82.7% (active)
CC(=O)Oc1ccccc1N(C(C)=O)S(=O)(=O)c1ccc(C)cc1 | 16% | 98% (active) | 95.7% (active) | 12% | 99% (active) | 97.5% (active) | 11% | 99% (active) | 96.2% (active) | 1% | 99% (active) | 98.5% (active) | -2% | 99% (active) | 99.2% (active) | 34% | 99% (active) | 98.8% (active)
C/C(=N\Nc1n[nH]c(=S)n1N)c1c(O)cc(C)oc1=O | -28% | 13% | -23% | 3% | 12% | 12.1% | -1% | 4% | 18.9% | -2% | 9% | -21% | 2% | 3% | 14.1% | -2% | 2% | 16.5%
CCCCCCCCCCN1CCN(C(=O)OCC)CC1 | 51% | 68% | 95% (active) | 54% | 77% (active) | 72.2% (active) | 67% | 97% (active) | 94.7% (active) | 58% | 67% | 90.7% (active) | 62% | 80% (active) | 95.8% (active) | 79% (active) | 91% (active) | 89.2% (active)
CCc1c(C)[nH]c(-c2csc(N)n2)c1C | -1% | 93% (active) | -4.25% | 1% | 95% (active) | 83.9% (active) | -1% | 94% (active) | 2.8% | 1% | 93% (active) | 31.7% | 4% | 92% (active) | 67.8% | 2% | 93% (active) | 56.8%
CCC(=O)/C(=C\c1ccccc1)C(=O)C(C)CN(C)C (configuration not stated) | 9% | 23% | 7% | 13% | 16% | 17.6% | 12% | 16% | 26.6% | 20% | 25% | 25.8% | 10% | 15% | 33.8% | 16% | 24% | 51.8%
O=C(NO)Nc1nc(Cl)c(Cl)nc1Cl | 16% | 97% (active) | 90% (active) | 18% | 99% (active) | 92.7% (active) | 30% | 99% (active) | 90.2% (active) | 2% | 99% (active) | 83.5% (active) | 6% | 98% (active) | 90.3% (active) | 20% | 99% (active) | 90.3% (active)
CN(/N=C/C(O)C(O)C(O)CO)c1ccccc1 (configuration not stated) | 20% | 97% (active) | 98% (active) | 3% | 99% (active) | 98.5% (active) | 9% | 99% (active) | 98.5% (active) | 14% | 98% (active) | 98.5% (active) | 36% | 99% (active) | 98.5% (active) | 47% | 99% (active) | 98.8% (active)
CC(C)(C)c1ccc(O)c(O)c1 | 2% | 56% | 63.4% | 10% | 51% | 61.6% | 11% | 54% | 79.8% (active) | -1% | 16% | -8.95% | -3% | 23% | 37.6% | 10% | 75% (active) | 81.2% (active)
O=C(Nn1c(=O)c(=O)oc2ccccc21)C(F)(F)F | 0% | 90% (active) | 94.7% (active) | 1% | 87% (active) | 69.4% | 17% | 88% (active) | 81.2% (active) | 3% | 93% (active) | 94.2% (active) | 9% | 95% (active) | 90.9% (active) | 26% | 97% (active) | 97.4% (active)
c1ccc2c(c1)oc1cc3c(cc12)CCCN3 | 18% | 97% (active) | 91.7% (active) | 19% | 98% (active) | 10.3% | 7% | 98% (active) | 74.7% (active) | 3% | 97% (active) | 4.4% | 19% | 98% (active) | 77.7% (active) | 18% | 98% (active) | 43.5%
Cc1cc(Nc2ccc(O)c(CN3CCN(Cc4cc(Nc5cc(C)nc(N)n5)ccc4O)CC3)c2)nc(N)n1 | 8% | 95% (active) | 97.5% (active) | 6% | 96% (active) | 96.9% (active) | 5% | 96% (active) | 97.5% (active) | 12% | 94% (active) | 89.7% (active) | 9% | 95% (active) | 95.4% (active) | 7% | 97% (active) | 97.5% (active)
CC(=O)c1c(O)ccc2nc3ccccc3nc12 | 11% | 87% (active) | 94% (active) | 20% | 92% (active) | 91.5% (active) | 14% | 89% (active) | 82.6% (active) | 12% | 86% (active) | 82.8% (active) | 22% | 85% (active) | 92% (active) | 39% | 91% (active) | 94.5% (active)
O=C1OC(c2ccccc2)=N/C1=C\c1ccc(Oc2ccc(Cl)c(Cl)c2)cc1 | 8% | 8% | 69.4% | 14% | 14% | 61.5% | 0% | 0% | 74.8% (active) | -2% | -2% | 46% | -1% | -1% | 69.7% | -4% | -4% | 52.4%
O=C(C(/C=N/C(=S)NCc1ccccc1)=C(/O)c1ccccc1)c1ccccc1 | 6% | 86% (active) | 98.8% (active) | -1% | 69% | 98% (active) | 3% | 61% | 98.2% (active) | -9% | 87% (active) | 97.7% (active) | 2% | 97% (active) | 98.3% (active) | 12% | 71% (active) | 98.7% (active)
COc1cc(OC)c(C(=O)[O][Sn]([c]2ccccc2)([c]2ccccc2)[c]2ccccc2)cc1OC | 100% (active) | 98% (active) | 98.4% (active) | 100% (active) | 100% (active) | 96.3% (active) | 99% (active) | 99% (active) | 97.3% (active) | 99% (active) | 99% (active) | 90.5% (active) | 96% (active) | 99% (active) | 96.1% (active) | 99% (active) | 100% (active) | 96.7% (active)
